Records with an inconclusive call do not appear. Calls of active or inactive are those of the source. The calls were made as follows: active = hit-call score of the fitted dose curve at least 0.9, where 1 is the maximum; inconclusive = response in the unintended direction; inactive = score below 0.9.

System in one experiment: not listed separately
The experiment is described as follows: NVS_IC_rCaBTZCHL: NovaScreen (NVS) Ion Channel Assay for Calcium Channel, Type L, Benzothiazepine Site (CaBTZCHL) (AID 2283337). In outline: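 Competitive displacement of a site-specific radioligand from rat cortex membranes, measured as signal loss against DMSO baseline by filter radiodetection after 1.5 h. Single-point 25 uM primary screen.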
On to `NCc1cccc(C2CCN(C(=O)c3ccc(C#Cc4ccccc4F)o3)CC2)c1`, for which the AC50 is 2.9 µM (active). The same measure, in the same setting: the value for `CC/C(=C(/CC)c1ccc(O)cc1)c1ccc(O)cc1` was 12.4 µM (active); that for `CN(C)c1ccc(C(=C2C=CC(=[N+](C)C)C=C2)c2ccc(N(C)C)cc2)cc1` was 5.44 µM (active). Consider `O=C1c2ccccc2C(=O)N1CCc1noc(-c2ccc(CN3CCCCCC3)s2)n1`, for which the AC50 was 7.22 µM (active). On the same count and under the same terms, under `CCN(Cc1cccnc1)C(=O)c1cccc(Cl)c1[C@]1(C)C(=O)N(Cc2ccc(OC)cc2OC)c2ccc(Cl)cc21` stands 12.6 µM (active). On to `CCCCCCCCN(C)CCCCCCCC`, for which the outcome was inactive. `COc1cccc([C@H](O)C2CCN(CCc3ccc(F)cc3)CC2)c1OC`: the AC50 is 1.35 µM (active). On the same count and under the same terms, under `CCOC(=O)O[C@H](C)OC(=O)c1ccc2c(c1)cc(C(=O)NC1CCN(C(C)C)CC1)n2Cc1cc(-c2ccc(Cl)s2)on1` stands 9.12 µM (active); under `Cc1occc1C(=O)Nc1ccc(C(=O)N2CCC(F)(F)/C(=C\C(=O)N3CCC(N4CCCCC4)CC3)c3ccccc32)cc1`, 5.12 µM (active).

The next experiment deals with bovine Gamma-Aminobutyric Acid Type A Receptor Agonist (GABAR Agonist), GABRA1 (gene 780973) (UniProt P08219). Briefly: NVS_LGIC_bGABAR_Agonist: NovaScreen (NVS) Ligand-Gated Ion Channel Assay for bovine Gamma-Aminobutyric Acid Type A Receptor Agonist (GABAR Agonist) (AID 2283338). Put shortly: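 Radioligand binding to bovine cerebellar membranes in agonist format, read by filter-based scintillation counting after 1 h. Primary screen in duplicate at 25 uM, with actives followed in concentration series. Gain of signal versus DMSO.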
Chain of bovine Gamma-Aminobutyric Acid Type A Receptor Agonist (GABAR Agonist), GABRA1 (gene 780973) (P08219 whole entry, looked up): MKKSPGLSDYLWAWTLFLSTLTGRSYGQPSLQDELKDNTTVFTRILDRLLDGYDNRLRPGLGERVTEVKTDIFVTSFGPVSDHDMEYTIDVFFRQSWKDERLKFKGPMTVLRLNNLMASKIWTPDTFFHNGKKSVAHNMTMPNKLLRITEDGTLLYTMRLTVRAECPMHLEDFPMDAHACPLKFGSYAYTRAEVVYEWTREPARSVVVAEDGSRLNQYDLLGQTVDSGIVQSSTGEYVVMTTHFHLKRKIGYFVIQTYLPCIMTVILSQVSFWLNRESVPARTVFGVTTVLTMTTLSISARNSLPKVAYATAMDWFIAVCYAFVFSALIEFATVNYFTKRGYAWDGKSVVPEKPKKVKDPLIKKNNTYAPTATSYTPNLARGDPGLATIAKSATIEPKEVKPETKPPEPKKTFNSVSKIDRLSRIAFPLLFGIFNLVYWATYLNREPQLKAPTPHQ
Turning to `CCN(CC)C(=O)c1cc(S(=O)(=O)Cc2ccccc2)c(N2CCC(c3ccccc3)CC2)cc1N(CC)CCN(C)C`, the compound was classed as inactive. Still for that read-out and setting: the value for `O=C1O[C@H]([C@@H](O)CO)C(O)=C1O` was “inactive”. `CCOC(=O)O[C@H](C)OC(=O)c1ccc2c(c1)cc(C(=O)NC1CCN(C(C)C)CC1)n2Cc1cc(-c2ccc(Cl)s2)on1`: the concentration at half-maximal activity (AC50) was 11.8 µM (active).

In another experiment the target is rat Glutamate, MK-801 Agonist Site (GluNMDA_MK801), Grin1 (gene 24408) (UniProt P35439). Briefly: NVS_LGIC_rGluNMDA_MK801_Agonist: NovaScreen (NVS) Ligand-Gated Ion Channel Assay for rat Glutamate, MK-801 Agonist Site (GluNMDA_MK801) (AID 2283340). Put shortly:
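Radioligand binding at MK-801 site in rat forebrain membranes, 1.5 h incubation, filter-based scintillation counting. Initially 25 uM in duplicate; actives then run in concentration-response up to 50 uM, fitted for gain of signal versus DMSO.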
Consider `COc1ccc2cc(S(=O)(=O)N[C@H](CC(=O)N[C@H](Cc3ccc(CN4[C@H](C)CCC[C@@H]4C)cc3)C(=O)N(C)C(C)C)c3ccc4c(c3)OCO4)ccc2c1`, for which the compound was called inactive. The same measure, in the same setting: under `CN(C)C(=O)C1(N2CCCCC2)CCN(CC[C@@]2(c3ccc(Cl)c(Cl)c3)CN(C(=O)c3ccccc3)CCO2)CC1` stands “inactive”. Turning to `COc1cc(C(=O)NC2CCN(C)CC2)ccc1Nc1ncc2c(n1)N(C1CCCC1)CC(F)(F)C(=O)N2C`, the half-maximal activity concentration (AC50) was 15.9 µM (active). On the same count and under the same terms, under `NCc1cccc(C2CCN(C(=O)c3ccc(C#Cc4ccccc4F)o3)CC2)c1` stands 39.9 µM (active).

For a further experiment, the system named is guinea pig Histamine Receptor (H2), gene 100729734. Briefly: NVS_GPCR_gH2: NovaScreen (NVS) G Protein-Coupled Receptor Assay for guinea pig Histamine Receptor (H2) (AID 2283342). Put shortly: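 Radioligand displacement on guinea pig striatal membranes, 1 h after dosing, filter-based scintillation counting; loss of signal versus DMSO. Single-point screen at 25 uM in duplicate, then concentration-response up to 50 uM.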
As for `CCCCCCCCCCCC[N+](C)(C)C`, the AC50 is 19.6 µM (active). The same measure, in the same setting: the value for `COc1ccc2cc(S(=O)(=O)N[C@H](CC(=O)N[C@H](Cc3ccc(CN4[C@H](C)CCC[C@@H]4C)cc3)C(=O)N(C)C(C)C)c3ccc4c(c3)OCO4)ccc2c1` was 20.5 µM (active).

With `Cc1cc(F)ccc1-c1cc(N2CC[C@@H](O)[C@H]2CO)ncc1N(C)C(=O)C(C)(C)c1cc(C(F)(F)F)cc(C(F)(F)F)c1`, the compound was called inactive.

With `CN(C)C(=O)C1(N2CCCCC2)CCN(CC[C@@]2(c3ccc(Cl)c(Cl)c3)CN(C(=O)c3ccccc3)CCO2)CC1`, the AC50 was 1.08 µM (active). `COc1cc(C(=O)NC2CCN(C)CC2)ccc1Nc1ncc2c(n1)N(C1CCCC1)CC(F)(F)C(=O)N2C`: the AC50 was 4.77 µM (active). Same read-out and setting: the value for `CCN(CC)C(=O)c1cc(S(=O)(=O)Cc2ccccc2)c(N2CCC(c3ccccc3)CC2)cc1N(CC)CCN(C)C` was 2.84 µM (active); that for `Clc1cc(Cl)c2c(c1)N=C1CCCCCN1C2` was 1.85 µM (active). On the same count and under the same terms, under `NCc1cccc(C2CCN(C(=O)c3ccc(C#Cc4ccccc4F)o3)CC2)c1` stands 12 µM (active); under `CN(C)c1ccc(C(=C2C=CC(=[N+](C)C)C=C2)c2ccc(N(C)C)cc2)cc1`, 0.827 µM (active); under `O=C1c2ccccc2C(=O)N1CCc1noc(-c2ccc(CN3CCCCCC3)s2)n1`, 8.06 µM (active). Still for that read-out and setting: under `CCN(Cc1cccnc1)C(=O)c1cccc(Cl)c1[C@]1(C)C(=O)N(Cc2ccc(OC)cc2OC)c2ccc(Cl)cc21` stands 1.12 µM (active); under `CCCCCCCCN(C)CCCCCCCC`, 14.5 µM (active). `COc1cccc([C@H](O)C2CCN(CCc3ccc(F)cc3)CC2)c1OC`: the AC50 is 13.1 µM (active). On the same count and under the same terms, the value for `CCOC(=O)O[C@H](C)OC(=O)c1ccc2c(c1)cc(C(=O)NC1CCN(C(C)C)CC1)n2Cc1cc(-c2ccc(Cl)s2)on1` was 13.3 µM (active).

As to `Cc1occc1C(=O)Nc1ccc(C(=O)N2CCC(F)(F)/C(=C\C(=O)N3CCC(N4CCCCC4)CC3)c3ccccc32)cc1`, the call was inactive.

A further experiment relates to NCBI gene 100848466. Briefly: NVS_NR_bPR: NovaScreen (NVS) Nuclear Receptor Binding Assay for bovine Progextron Receptor (PR) (AID 2283343).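 As to AC50: actives lower bound radioligand signal below DMSO meaning displacement of the label.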 In outline: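 Bovine uterine membrane preparation; radioligand displacement read by scintillation counting 18 h after dosing. Primary screen single concentration, 25 uM, in duplicate; actives followed up in concentration series. Signal loss versus DMSO baseline.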
For the compound `Cc1cc(F)ccc1-c1cc(N2CC[C@@H](O)[C@H]2CO)ncc1N(C)C(=O)C(C)(C)c1cc(C(F)(F)F)cc(C(F)(F)F)c1`, the AC50 is 11.3 µM (active). In the case of `Cc1ccc2oc(CN(Cc3ccccc3)C(=O)Nc3c(F)cc(F)cc3F)c(-c3ccc(Cl)cc3)c2c1`, the result was inactive. For `CN(C[C@@H](CC[N+]12CCC(C3CCCCC3)(CC1)CC2)c1ccc(Cl)c(Cl)c1)C(=O)c1cc(C(F)(F)F)cc(C(F)(F)F)c1`, the AC50 is 41.5 µM (active). The same measure, in the same setting: under `Cc1c2ccccc2c(C)c2c1ccc1ccccc12` stands 9.4 µM (active). For `CC/C(=C(/CC)c1ccc(O)cc1)c1ccc(O)cc1`, the half-maximal activity concentration (AC50) is 9.68 µM (active). As for `CN(C)c1ccc(C(=C2C=CC(=[N+](C)C)C=C2)c2ccc(N(C)C)cc2)cc1`, the AC50 is 4.43 µM (active). Take `CCN(Cc1cccnc1)C(=O)c1cccc(Cl)c1[C@]1(C)C(=O)N(Cc2ccc(OC)cc2OC)c2ccc(Cl)cc21`: the AC50 is 2.77 µM (active). As for `CCCCOC(=O)c1ccc(O)cc1`, the result was inactive. On the same count and under the same terms, under `CCCCCCCCOC(=O)c1cc(O)c(O)c(O)c1` stands “inactive”.
